About 83,000 compounds went through this panel and 20% of them were active in at least one assay; those are over-represented in the sample as a whole.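 Step 1: grow cells in 96-well plates. Step 2: add test compound at a single concentration. Step 3: incubate 48 h. Step 4: record percent growth.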 A number with no mark means an inactive call. The source made the active and inactive calls. Rule for the calls: active = growth percent below 10; inactive = the rest.
Each molecule was assayed on HL-60(TB) leukemia (assay: NCI-60 one-dose screen, 48 h (100 = growth as untreated, 0 = no growth, -100 = all killed)). Conditions: 10 µM unless noted.
`NC(=NCCCOc1ccc(F)cc1)Nc1ccc(Cl)cc1` gave a growth of 72%. Molecule `Cc1ccc(-c2cc(-c3ccccc3C)[nH]c(=O)c2C#N)s1` has a growth of 80.4%. With `COc1cc(OCc2cccc(-c3ccccc3)c2C)cc(OC)c1CN1CCCCC1C(=O)NCCOCCOCCN` (stereo not given) the growth was -42.4% (active). With `CCN(CC)c1ccc(C(O)C2=CC(=O)c3ccccc3C2=O)cc1` (stereo not given) the growth was -1.99% (active). `Cn1c(-c2ccccc2)cc(=O)cc1-c1ccccc1` showed a growth of 99.8%. `NNC(=O)CNC(=O)Nc1n[nH]c(=S)s1` gave a growth of 107%. In the case of `Cc1nc2ccccc2c(/C=C/c2ccc(Br)cc2)c1C(=O)/C=C/c1ccccc1`, the growth is reported as 2.74% (active). `O=C1C(Cl)=C(SC2=NCCN2)C(=O)c2ccccc21` gave a growth of 81.4%. `COc1ccc(C(C(=O)O)c2ccc(OC)cc2)cc1` showed a growth of 97.9%. With `O=C(/C=C/c1cccc(O)c1)c1cccc(-n2cc(-c3ccc(Cl)cc3)[nH]c2=O)c1` the growth was -6.19% (active). Work on `O/N=C1\c2ccccc2-c2ccc(F)cc21` yielded a growth of 92.3%. For `Cc1cc(C)c(C#N)c(SCC(=O)c2sc3c(C#N)c(C)cc(C)[n+]3c2[O-])n1`, the growth was -39.3% (active). `CNC(=O)c1cc(Oc2ccc3c(c2)sc2nc(-c4ccc(NC(=O)Nc5ccc(Cl)c(C(F)(F)F)c5)cc4)cn23)ccn1` showed a growth of 32.2%. Molecule `C=C(C)[C@@H]1CC[C@]2(C(=O)NNC(=O)c3cccnc3)CC[C@]3(C)[C@H](CC[C@@H]4[C@@]5(C)CCCNC(C)(C)[C@@H]5CC[C@]43C)[C@@H]12` has a growth of 66.9%. `CSc1nc(N)c2c(n1)NC(c1ccccc1)C1CCc3ccccc3C1=N2` (stereo not given) showed a growth of 26.4%. `O=C(COCc1c(-c2ccccc2)no[n+]1[O-])Nc1nc(-c2ccc(Cl)cc2)cs1` showed a growth of 119%. `OCC1OC(n2ccc3c2ncn2ncnc32)C(O)C1O` (stereo not given) was tested, and the growth was -14.4% (active). `CC1CCCN(CCCCOc2ccc(-c3ccc(C#N)cc3)cc2)C1` (stereo not given) gave a growth of 92.6%. In the case of `C[C@H]1[C@@H]2[C@H]3CC[C@@H]4[C@@]5(C)Cc6c([nH]c7ccccc67)C(C)(C)[C@@H]5CC[C@@]4(C)[C@]3(C)CC[C@]23CO[C@]1(C)[C@@H](C(=O)/C=C/c1ccccn1)C3`, the growth is reported as 72.4%. With `COc1cc(/C=C/C(=O)c2ccc(Cl)cc2)ccc1OS(=O)(=O)c1ccc(C)cc1` the growth was 75.2%. `OB(O)c1ccsc1-c1nc2ccc3[nH]ncc3c2c2c1CCCC2` was tested, and the growth was 52.2%. In the case of `CSc1nc2c(c(=O)[nH]1)C(c1ccc(Cl)cc1)C1=C(N2)/C(=C/c2ccc(Cl)cc2)CNC1` (stereo not given), the growth is reported as 55.4%. Work on `Cc1csc(-c2nnc(Nc3ccc(Oc4ncccc4-c4ccnc(N)n4)cc3)c3ccccc23)c1` yielded a growth of 12.9%. `O=[N+]([O-])c1cccc(C(F)(F)F)c1` gave a growth of 109%. Work on `O=C(Nc1ccc(OCc2nnc(-c3ccc(Cl)cc3)o2)c(F)c1)Nc1ccc(Cl)c(Cl)c1` yielded a growth of 95.5%. For `COC(=O)Nc1ccc(NC(=O)OC)cc1`, the growth was 95.9%. With `CC(C)CCSc1nc(NNC(N)=O)c(C#N)c(-c2ccccc2)n1` the growth was 99.8%. In the case of `Cn1cc(-c2csc(-c3cn(CCN)c4ccc(F)cc34)n2)c2cccnc21`, the growth is reported as 47.1%. `CN(C)c1ccc2cc(-c3cc4c(oc3=O)-c3ccccc3OC4O)c(=O)oc2c1` (stereo not given) was tested, and the growth was -66.5% (active). `CC(/C=C/c1ccccc1)=N/NC(=O)c1ccncc1` was tested, and the growth was 92.2%. `CNCc1ccccc1CN(CC(=O)Nc1ccc2c(c1)CC1(C2)C(=O)Nc2ncccc21)C(=O)C(C)(C)C` (stereo not given) showed a growth of 100%. In the case of `COc1cc2nc3cc([N+](=O)[O-])ccc3c(NCCCNCCO)c2cc1OC`, the growth is reported as -25.3% (active). Molecule `O=C(Nc1ccc(F)cc1)c1cc([N+](=O)[O-])ccc1O` has a growth of 59.6%. Molecule `CC1=C/C(=C(\c2cc(C)c(O)c(C(=O)O)c2)c2c(Cl)cccc2Cl)C=C(C(=O)O)C1=O` has a growth of 106%. In the case of `CN1C(=O)CNC(=O)[C@H](NC(=O)c2nc3ccccc3cc2O)CSSC[C@H]1C(=O)NCCc1nc2ccccc2cc1O`, the growth is reported as -36.8% (active). `CC(C)C1=C[C@@]23CC[C@H]4[C@](C)(COCCC#N)CCC[C@]4(C)[C@H]2C[C@@H]1[C@@H]1[C@H]3[C@@H](OCCC#N)CC[C@@H]1OCCC#N` was tested, and the growth was -42.7% (active). `O=C1Nc2ccccc2/C1=C\c1nc(-c2ccccc2)n2ccccc12` showed a growth of 85.6%. `CNC(=O)c1ccccc1CC1(O)c2ccccc2Oc2ccccc21` showed a growth of 17.8%. Work on `CONC1=Nc2cc(NC(N)=NCc3ccccc3)c(N(C)C3CCCCC3)cc2OC1` yielded a growth of 69.5%. `CN(C)CCCC1(c2ccc(F)cc2)OCc2cc(-c3ccc(C(F)(F)F)nc3)ccc21` (stereo not given) gave a growth of 43.1%.

From PubChem BioAssay (NCI)
